From PubChem BioAssay AID594 (National Center for Advancing Translational Sciences (NCATS), 2007) come the findings set out here.

Each structure is given as a SMILES string. Out of some 59,000 compounds screened, about 30 (0.05%) were called active. No stated cut-off is given here; in the data, active means max dye-equivalent concentration above about 11 nM; inconclusive means between about 1.1 nM and that limit; inactive means weaker than that. Only a selection was taken, and actives are over-represented in it overall.

The nature of this assay: qHTS Assay for Spectroscopic Profiling in Rhodamine Spectral Region. The following applies: Rhodamine-region fluorescence, 547/598 nm, Tris buffer; hits give high values. From the text: NIH Molecular Libraries Screening Centers Network [MLSCN] NIH Chemical Genomics Center [NCGC] […] Occasionally, the artifactual effect may originate from the compound#s own spectral or other biophysical properties which generally tend to track its assay concentration. Pre-screening/profiling the library with respect to the compounds# spectral properties should help one exclude false positives early on. While the most informative fluorescent profiling data set is obtained by performing a full excitation and emission scan of each well by using a monochromator-based plate reader, such an approach is practical only on a very limited scale as scanning each well requires long time. An alternative approach, applied here, is to perform plate reader scans using selected excitation and emission wavelength pairs to generate a multidimensional relational database that correlates compound concentration and the respective relative fluorescence intensity at a given wavelength set. A standard curve of rhodamine present on each plate as six-point concentration series, was used to compute a normalized fluorescence response, termed dye-equivalent concentration, for each compound at each concentration.
NCGC Assay Protocol Summary: Buffer: 100 mM Tris buffer, pH 8.0 Dye standard plate: The wells in columns 1 through 4 of a Kalypsys polypropylene 1536-well compound plate were filled with standard solutions of fluorophore corresponding to the spectral region of interest. Solutions of rhodamine were placed in the following wells: E1, F1: 3 mM, E2, F2: 300 uM, E3, F3: 30 uM, E4, F4: zero (DMSO), G1, H1: 3 uM, G2, H2: […], G3, H3: 300 nM, G4, H4: zero (DMSO). Assay Steps: Six uL of buffer were dispensed to 1536-well Greiner black plates. Compounds and dye standards (23 nL) were transferred via Kalypsys PinTool. The plates were incubated for 15 min at room temperature, and then read on ViewLux (Perkin-Elmer) High-throughput CCD imager using 547 nm and 598 nm excitation and emission filter set. Keywords: NIH Roadmap, MLSCN, MLI, MLSMR, qHTS, NCGC, Rhodamine , Fluorescent Profiling.
On the technique in general: Quantitative high-throughput screening tests each substance at several concentrations.
Consider `O=C(Nc1c(-c2ccccc2)nc2c(Br)cc(Br)cn12)c1ccco1`, for which the max dye-equivalent concentration result is “inactive”.

Regarding `CN(C)CCCNc1c2c(c(C#N)c3nc4ccccc4n13)CCC2`, the max dye-equivalent concentration result was “inactive”.

With `COc1ccc(C)cc1NC(=O)CSc1nc(SC)ns1`, the max dye-equivalent concentration entry was “inactive”.

`CN(C)c1ncc2nc(-c3ccc(F)cc3)c(=O)n(Cc3ccc(F)cc3)c2n1`: the max dye-equivalent concentration entry is “inactive”.

`Cc1ccc2c(c1)c1ncn(CCC3=CCCCC3)c(=O)c1n2C`: the max dye-equivalent concentration entry was “inactive”.

Turning to `O=C1OC(NC(=O)c2ccccc2)C(N2CCOCC2)=C1Cl` (stereo not given), the max dye-equivalent concentration result was “inactive”.

In the case of `CC1(C)CC(O)C(CCC(O)c2ccccc2)C(C)(C)N1` (stereo not given), the max dye-equivalent concentration entry was “inactive”.

Consider `Cc1ccsc1C(C(=O)NC1CCCCC1)N(C(=O)Cc1cccs1)C1CC1` (stereo not given), for which the max dye-equivalent concentration result is “inactive”.

Consider `COc1ccc(N=Cc2c(O)[nH]c3ccccc23)cc1OC`, for which the max dye-equivalent concentration result is “inactive”.

On to `Nc1nc(N)c2[nH]c(CNc3ccc(C(=O)O)cc3)nc2n1`, for which the max dye-equivalent concentration result was “inactive”.

In the case of `CC(=O)Nc1ccc(S(=O)(=O)N2CCN(CCCOc3cc(C)ccc3C)CC2)cc1`, the max dye-equivalent concentration result is “inactive”.

As to `O=S(=O)(c1ccc(Sc2nnc3ccccn23)nc1)N1CCOCC1`, the max dye-equivalent concentration entry was “inactive”.

Regarding `O=S(=O)(NCc1cccnc1)c1ccc(Br)s1`, the max dye-equivalent concentration result is “inactive”.

For `CCOc1ccc2c(c1)cc(CN(C(=O)CC)C1CCCCC1)c1nnnn12`, the max dye-equivalent concentration result is “inactive”.

Regarding `CCOC(=O)c1cc2cc(C)ccc2[nH]1`, the max dye-equivalent concentration entry is “inactive”.

As for `CC1(C)Cc2c(C#N)c(SCc3nc4ccccc4[nH]3)nc(N3CCOCC3)c2CO1`, the max dye-equivalent concentration entry is “inactive”.

As to `CCN(CC)c1ccc(C(=O)OCC(=O)c2ccco2)cc1`, the max dye-equivalent concentration result was “inactive”.

Take `C[C@]1(O)CC[C@H]2[C@H]3CC=C4N5CCN=C5CC[C@@]4(C)[C@H]3CC[C@@]21C`: the max dye-equivalent concentration entry was “inactive”.

Regarding `O=C(NCc1ccccc1)C1C(=O)N(Cc2ccccc2)C(=O)C1C1(O)CCCC1` (stereo not given), the max dye-equivalent concentration result was “inactive”.

For `O=C(c1csnn1)N1CCC[C@@]2(CCN(c3cccc(-c4ccccc4)c3)C2)C1`, the max dye-equivalent concentration result was “inactive”.

Consider `COCCNC(=O)CN(C(=O)CCC(=O)Nc1cc(C)on1)c1ccc(C)cc1C`, for which the max dye-equivalent concentration result was “inactive”.

On to `CC1CCCN(C(=O)Cn2c(=O)oc3ccccc32)C1` (stereo not given), for which the max dye-equivalent concentration entry is “inactive”.

Take `O=C(c1cnccn1)N1CCC2(CCCN(Cc3ccccc3)C2)CC1`: the max dye-equivalent concentration result was “inactive”.

For the compound `CCC(C(=O)Nc1ncccn1)(C(F)(F)F)C(F)(F)F`, the max dye-equivalent concentration entry was “inactive”.

As for `Cc1ccc2nc(CC(=O)c3ccc4ccccc4c3)c(=O)[nH]c2c1`, the max dye-equivalent concentration result is “inactive”.

On to `O=C(CSc1nc2cc3c(cc2c(=O)n1CCC1=CCCCC1)OCO3)NCc1ccco1`, for which the max dye-equivalent concentration result was “inactive”.

As for `CCOc1ccc(NCCC(=O)c2ccc3c(c2)OCO3)cc1`, the max dye-equivalent concentration entry is “inactive”.

On to `CC(C)(O)C#Cc1ccc(C(=O)N2CCC(C(N)=O)(N3CCCCC3)CC2)cc1`, for which the max dye-equivalent concentration result was “inactive”.

Consider `OCc1n[nH]c(CO)n1`, for which the max dye-equivalent concentration result is “inactive”.

Regarding `COc1ccc(CNC(=O)c2c(C)cc(=O)oc2C)cc1OC`, the max dye-equivalent concentration result is “inactive”.

Regarding `Oc1ccc(Cn2cc[nH]c2=S)cc1`, the max dye-equivalent concentration entry is “inactive”.

With `NC(=O)CSc1oc(-c2cccs2)nc1S(=O)(=O)c1ccccc1`, the max dye-equivalent concentration result is “inactive”.

As to `O=C(O)c1c(Br)c(Br)c(Br)c(Br)c1C1c2ccc(O)cc2Oc2cc(O)ccc21`, the max dye-equivalent concentration was 11 nM (active).

In the case of `CC(=O)c1c(C)c[nH]c1C`, the max dye-equivalent concentration entry is “inactive”.

As for `Cc1cc(=O)n2nc(N3CCCC3C(=O)NCCCN3CC(C)CC(C)C3)sc2n1` (stereo not given), the max dye-equivalent concentration result is “inactive”.

As for `Cc1cc(=O)cc(C)[nH]1`, the max dye-equivalent concentration entry is “inactive”.

With `O=C(C1CCC(C(=O)N2CCCC2)CC1)N1CCCC1` (stereo not given), the max dye-equivalent concentration entry is “inactive”.

`Cc1cc(Cl)ccc1OCC(=O)Oc1c(Cl)c(Cl)c(Cl)c(Cl)c1Cl`: the max dye-equivalent concentration result is “inactive”.

`COc1cc(OC)c(C(=O)Nc2ccc(N(C)C)cc2)cc1OC`: the max dye-equivalent concentration result was “inactive”.

As for `CCN(CCCNC(=O)C1CCN(S(=O)(=O)c2cnc[nH]2)CC1)c1ccccc1`, the max dye-equivalent concentration entry is “inactive”.

`O=C(CSc1nnc(-c2ccccc2)o1)N1CCOCC1`: the max dye-equivalent concentration entry is “inactive”.

For `C[C@H](CCC(=O)O)[C@H]1CC[C@@H]2[C@H]3CC[C@H]4C[C@H](O)CC[C@@]4(C)[C@@H]3CC[C@@]21C`, the max dye-equivalent concentration entry was “inactive”.

As for `CCCCSc1nnc(-c2ccc(NC(=O)CC)cc2)n1C`, the max dye-equivalent concentration result was “inactive”.

In the case of `CCOc1nc(-c2ccc(OC)cc2)ccc1-c1noc(-c2cc(OC)c(OC)c(OC)c2)n1`, the max dye-equivalent concentration result was “inactive”.

Consider `Nc1nonc1-c1noc(-c2ccc(Br)o2)n1`, for which the max dye-equivalent concentration result was “inactive”.

Consider `CCC(c1nnnn1Cc1ccccc1)N(Cc1cc2cc(OC)ccc2[nH]c1=O)CC1CCCO1` (stereo not given), for which the max dye-equivalent concentration result was “inactive”.

For the compound `O=C(COC(=O)c1ccc2c(c1)OCCO2)NCc1ccccc1`, the max dye-equivalent concentration result is “inactive”.

For the compound `O=C(CCCC(=O)N(CC(=O)NC1CCCC1)Cc1ccccc1Cl)Nc1ccccn1`, the max dye-equivalent concentration result was “inactive”.

In the case of `Nc1nnnn1/N=C/c1cccs1`, the max dye-equivalent concentration result is “inactive”.

For the compound `CCNc1nc(N)nc(Oc2ccc(OCC)nn2)n1`, the max dye-equivalent concentration entry is “inactive”.

On to `CCOc1ccccc1/C=c1\sc2nc(-c3ccco3)nn2c1=O`, for which the max dye-equivalent concentration entry is “inactive”.

Regarding `CCn1c(-c2cc(OC)ccc2OC)csc1=Nc1c(C)n(C)n(-c2ccccc2)c1=O`, the max dye-equivalent concentration result was “inactive”.

For `CN1CCN(c2ncc3nc(-c4ccc(Cl)cc4)c(=O)n(-c4ccccc4)c3n2)CC1`, the max dye-equivalent concentration result is “inactive”.

Take `Cc1ccc(Cn2nnc3c(=O)n(CC(=O)N4CCCCC4)cnc32)cc1`: the max dye-equivalent concentration result is “inactive”.

For `CCO/C([O-])=N/c1c[n+](N2CCOCC2)no1`, the max dye-equivalent concentration entry is “inactive”.

As for `COc1ccccc1C(=O)N1CCNC(=O)C1CC(=O)Nc1ccc(Cl)cc1` (stereo not given), the max dye-equivalent concentration entry is “inactive”.

As for `Cc1cc(N2CCCC2=O)cc(C)c1S(N)(=O)=O`, the max dye-equivalent concentration entry was “inactive”.

On to `CC1CC(c2ccccc2)n2nc(NC(=O)c3cccs3)nc2N1` (stereo not given), for which the max dye-equivalent concentration result was “inactive”.

For `CCN1CCN(C(=O)c2ccccc2N(C)S(=O)(=O)c2ccc(C)cc2)CC1`, the max dye-equivalent concentration result was “inactive”.

For `CN(c1ccc(C(=O)N2CCc3ccccc3C2)cc1)S(C)(=O)=O`, the max dye-equivalent concentration result is “inactive”.

As for `Cn1c(=S)c2[nH]c(SCCCc3ccccc3)nc2n(C)c1=O`, the max dye-equivalent concentration result is “inactive”.

Consider `Cc1cccc(N=C2NC(=O)CS2)c1C`, for which the max dye-equivalent concentration result was “inactive”.

For `CC(=O)O[C@]1(C(C)=O)CC[C@@H]2[C@@H]3C=C(C)C4=CC(=O)CC[C@@]4(C)[C@H]3CC[C@]21C`, the max dye-equivalent concentration result is “inactive”.

For the compound `COC(=O)CN(c1cccc(C(C)=O)c1)S(C)(=O)=O`, the max dye-equivalent concentration result is “inactive”.

As to `FC(F)(F)c1ccccc1-c1cc(NCc2ccccc2)ncn1`, the max dye-equivalent concentration result was “inactive”.

In the case of `Cc1nc2cc(-c3ccc(F)cc3)nn2c(N2CCOCC2)c1C`, the max dye-equivalent concentration result is “inactive”.

On to `COc1ccc2[nH]c3cc4c(=O)c5cc(OC)ccc5[nH]c4cc3c(=O)c2c1`, for which the max dye-equivalent concentration result is “inactive”.

For `COCCn1c(=O)c(-c2cccs2)nc2cncnc21`, the max dye-equivalent concentration entry was “inactive”.

For the compound `CCOC(=O)c1sc(NC(=O)CSc2nnc(-c3ccco3)o2)c(C(=O)OCC)c1C`, the max dye-equivalent concentration entry was “inactive”.

Take `Cc1ccc2nc(NCCCNC(=O)c3cnccn3)c(C#N)cc2c1`: the max dye-equivalent concentration entry was “inactive”.
